18 compounds from PubChem BioAssay (NCATS) can be followed below.

In general, viability refers to a read-out of living cells in per cent, often relative to untreated cells.

For assay [1], the target named is Cellular tumor antigen p53 (Homo sapiens) (UniProt P04637). In words: Primary qHTS for small molecule compounds that upregulate eGFP-tagged delta133p53alpha (in N-terminal) cells. (AID 2060322). Further: nearly all actives have a fitted effect of over 75% in size. Further: potency means the concentration at half of the fitted maximal effect.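 On activation: cells pre-induced with doxycycline then dosed without doxycycline; 0% = DMSO vehicle and 100% = reference activator.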 The settings on record: NCI-H358 eGFP-delta133p53alpha fluorescence, 24 h; activation: hits give high values. The gist of the method: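 NCI-H358 cells pre-induced 24 h with 10 ng/ml doxycycline for eGFP-delta133p53alpha, plated dox-free and exposed 24 h at 37C to titrated compounds. Fixed, Hoechst-stained; gated GFP peak intensity by laser scanning cytometry, normalized to DMSO (0%) and 57.5 uM 5-azacytidine (100%).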
Sequence of Cellular tumor antigen p53 (Homo sapiens) (P04637 whole entry, looked up): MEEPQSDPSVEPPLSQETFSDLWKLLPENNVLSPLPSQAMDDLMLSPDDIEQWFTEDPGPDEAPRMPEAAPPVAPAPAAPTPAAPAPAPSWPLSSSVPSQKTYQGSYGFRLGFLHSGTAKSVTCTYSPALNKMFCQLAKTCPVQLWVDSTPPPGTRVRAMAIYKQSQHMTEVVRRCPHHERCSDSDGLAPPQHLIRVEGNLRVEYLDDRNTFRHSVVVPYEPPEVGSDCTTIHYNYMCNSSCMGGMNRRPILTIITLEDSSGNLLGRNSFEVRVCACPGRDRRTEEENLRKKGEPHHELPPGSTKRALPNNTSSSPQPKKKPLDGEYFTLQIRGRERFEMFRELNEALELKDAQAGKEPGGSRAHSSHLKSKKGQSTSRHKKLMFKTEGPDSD
In general terms: Quantitative high-throughput screening tests each substance at several concentrations.

For assay [2], the target named is Aldehyde dehydrogenase, mitochondrial (Homo sapiens) (UniProt P05091). In words: qHTS for Inhibitors of the Aldehyde Dehydrogenase Family (ALDH2) Confirmatory screens (AID 2061303; active means well fitted inhibition curve with a large enough effect; title and protocol of this record describe different tests; further: nearly all actives have a fitted effect of over 45% in size; further: potency means the concentration at half of the fitted maximal effect). The settings on record: ALDH inhibition qHTS; series mostly up to 45.4 µM.
The target is the same in assay [3]. In words: qHTS for Inhibitors of the Aldehyde Dehydrogenase Family (ALDH2) Primary screen (AID 2061308).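 Further: plate controls were vehicle for no effect and reference inhibitor for full effect; nearly all actives have a fitted effect of over 55% in size.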 The settings on record: ALDH2 enzyme inhibition qHTS, 1536-well; series mostly up to 56 µM.
Assay [4] deals with Retinaldehyde dehydrogenase 3 (Homo sapiens) (UniProt P47895). The assay can be described thus: qHTS for Inhibitors of the Aldehyde Dehydrogenase Family (ALDH1A3) Confirmatory screens (AID 2061311). Further: nearly all actives have a fitted effect of over 60% in size. Further: potency means the concentration at half of the fitted maximal effect. The settings on record: ALDH inhibition qHTS; series mostly up to 46 µM.
Assay [5] shares this target. In words: qHTS for Inhibitors of the Aldehyde Dehydrogenase Family (ALDH1A3) Validation screen (AID 2061312). Further: nearly all actives have a fitted effect of over 45% in size. Further: potency means the concentration at half of the fitted maximal effect. The settings on record: ALDH1A3 enzyme inhibition qHTS validation, fluorescence; series mostly up to 84.7 µM.
Assay [6] concerns the target Retinal dehydrogenase 2 (Homo sapiens) (UniProt O94788). In words: qHTS for Inhibitors of the Aldehyde Dehydrogenase Family (ALDH1A2) Confirmation screens (AID 2061314). Further: nearly all actives have a fitted effect of over 65% in size. Further: potency means the concentration at half of the fitted maximal effect. The settings on record: ALDH1A2 enzyme inhibition qHTS confirmation; series mostly up to 45.9 µM.
Assay [7] deals with Retinaldehyde dehydrogenase 3 (Homo sapiens) (UniProt P47895). In words: qHTS for Inhibitors of the Aldehyde Dehydrogenase Family (ALDH1A3) Primary screen (AID 2061315).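 Further: plate controls were DMSO vehicle for no effect and reference inhibitor for full effect.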 The settings on record: ALDH inhibition qHTS; series mostly up to 56 µM.
The target in assay [8] is Aldehyde dehydrogenase 1A1 (Homo sapiens) (UniProt P00352). In words: qHTS for Inhibitors of the Aldehyde Dehydrogenase Family (ALDH1A1) Confirmatory screens (AID 2061316). Further: nearly all actives have a fitted effect of over 65% in size. Further: potency means the concentration at half of the fitted maximal effect. The settings on record: ALDH inhibition qHTS; series mostly up to 47.3 µM.
A short description of assay [9]: BET inhibitor-based combinations targeting novel dependencies in MECOM-rearranged (r) AML: SET-2 cell line (AID 2202231). Further: nearly all actives have a fitted effect of over 35% in size. Further: potency means the concentration at half of the fitted maximal effect.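 On viability: plate controls were DMSO treated cells for no effect and wells without cells for full effect.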 The settings on record: SET-2 AML cells viability, CellTiter-Glo luminescence, 48 h; viability: hits give low values, concentration not given here. The essentials:
(§1)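 Readout: CellTiter-Glo luminescence. Exposure: 48 h, 11 concentrations, 500 cells/well. Metric: AUC and within-line Z-AUC after DMSO/empty-well normalization.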
A general note: Cellular ATP, detected with luciferase, serves as a proxy for viable cell number.

Assay [10] in a line: BET inhibitor-based combinations targeting novel dependencies in MECOM-rearranged (r) AML: OCI-AML3 cell line (AID 2202232). Further: nearly all actives have a fitted effect of over 35% in size. Further: potency means the concentration at half of the fitted maximal effect. The settings on record: CellTiter-Glo luminescence, 48 h; Potency: OCI-AML3 viability; series mostly up to 46 µM. The essentials:
as §1

Assay [11] is described as follows: BET inhibitor-based combinations targeting novel dependencies in MECOM-rearranged (r) AML: MV-4-11 cell line (AID 2202233). Further: nearly all actives have a fitted effect of over 45% in size. Further: potency means the concentration at half of the fitted maximal effect. The settings on record: MV-4-11 AML viability, CellTiter-Glo luminescence, 48 h; series mostly up to 46 µM. The gist of the method:
(§2)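 Seeding density was 500 cells/well, and drug exposure lasted 48 hr under standard culture conditions. Read-out used CellTiter-Glo reagent with a 15 min room-temperature incubation before luminescence measurement; AUC and Z-AUC summarize the normalized responses.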

The nature of assay [12]: BET inhibitor-based combinations targeting novel dependencies in MECOM-rearranged (r) AML: HNT-34 cell line (AID 2202234). Further: nearly all actives have a fitted effect of over 35% in size. Further: potency means the concentration at half of the fitted maximal effect. The settings on record: HNT-34 AML viability, CellTiter-Glo luminescence, 48 h; series mostly up to 46 µM. The essentials:
as §2

Assay [13] is described as follows: BET inhibitor-based combinations targeting novel dependencies in MECOM-rearranged (r) AML: UCSD-AML1 cell line (AID 2202235). Further: nearly all actives have a fitted effect of over 40% in size. Further: potency means the concentration at half of the fitted maximal effect. The settings on record: UCSD-AML1 AML cells viability, CellTiter-Glo, 48 h; series mostly up to 46 µM. The gist of the method:
as §2

Assay [14] can be described thus: BET inhibitor-based combinations targeting novel dependencies in MECOM-rearranged (r) AML: AML-191 cell line (AID 2202236; further: nearly all actives have a fitted effect of over 35% in size; further: potency means the concentration at half of the fitted maximal effect). The settings on record: AML-191 viability, CellTiter-Glo luminescence, 48 h; series mostly up to 46 µM. The essentials: as §1
The nature of assay [15]: BET inhibitor-based combinations targeting novel dependencies in MECOM-rearranged (r) AML: AML-194 cell line (AID 2202237; further: nearly all actives have a fitted effect of over 40% in size; further: potency means the concentration at half of the fitted maximal effect). The settings on record: AML-194 (MECOM-r AML) viability, CellTiter-Glo, 48 h; series mostly up to 46 µM. The essentials: as §1
Assay [16] in a line: qHTS for Inhibitors of the Aldehyde Dehydrogenase Family (ALDH1A2, ALDH1A3, ALDH2, ALDH3A1) (AID 2061307). Further: nearly all actives have a fitted effect of over 50% in size. The settings on record: ALDH inhibition qHTS; series mostly up to 50.3 µM.

The structures appear in SMILES notation. Where “and” joins values, the source holds several entries; their conditions need not be identical. Equal values may be shown once. Results filed as inconclusive are left out. A number with no mark means an inactive call. Calls of active or inactive are those of the source. Unless noted, the call rests on the fitted dose curve; in most records, active means well fitted curve in the direction sought with a large enough effect; inconclusive means small, poorly fitted or top-dose-only effect, or another doubt; inactive means no such curve, though single readings can be large; an effect the other way counts as inactive or inconclusive. Positions of bridges follow the written chain, without caps; N, C: chain ends. Non-standard residues stand in square brackets, D forms with d. Residues, ends and D or L forms follow the SMILES beside them. *: point of attachment. X1 = CCC(C)C(N)C1=NC(C(=O)*)CS1; dOrn = NCCC[C@@H](N)C(=O)O

In the case of `Nc1ccccc1NC(=O)c1ccc(CNC(=O)OCc2cccnc2)cc1`, the activation in assay [1] was 3.28%. In addition, the Potency result in assay [2], in assay [3], in [4], in [5], in [6] and in [7] was “inactive” each time. Also, the Potency entry in assay [8] was “inactive”. The Potency in [9] is 2090 nM (active); in assay [10] it was 2350 nM (active); in assay [11], 1480 nM (active); in assay [12], 2350 nM (active); in assay [13], 1660 nM (active); in assay [14], 2630 nM (active). Further, the Potency in [15] was 4680 nM (active).

As to `O=C1CC(c2ccc([N+](=O)[O-])cc2)=NN1c1ccccc1`, the activation in [1] is -8.93%. Also, the Potency entry in assay [2], in assay [16] and in assay [8] was “inactive” in each case. Besides, in [4], the Potency was 11300 nM (active).

As for `CC(C)(C)Nc1nc(Nc2ccc(C(N)=O)cc2)cc(N)c1C#N`, the activation in [1] is 11%. Besides, the Potency in assay [2] is 7080 nM (active); in assay [4], 15800 nM (active); in [6], 3570 nM (active); in [8], 14200 nM (active). The Potency result in assay [3], in assay [5] and in assay [7] was “inactive” throughout.

As for `Cc1nnc(-c2sc(NC(=O)[C@H](C(C)C)n3c(=O)[nH]c4ccccc4c3=O)nc2C)o1`, the activation in [1] is -7.64%. In addition, the Potency entry in [2], in assay [16], in assay [4], in assay [6], in assay [7] and in [8] was “inactive” throughout.

In the case of `Cn1cnc(-c2nccc3c(=O)[nH]c(OCCCC(F)(F)F)nc23)c1`, the activation in assay [1] is -13.4%. In addition, the Potency entry in [2], in assay [16], in assay [6], in [7] and in assay [8] was “inactive” throughout.

Consider `CCCCNC(=O)[C@@H]1Cc2ccccc2N1C(=O)[C@@H](N)CC`, for which the activation in [1] is -9.55%. In addition, the Potency result in assay [2], in assay [16], in assay [4], in assay [6], in [7] and in [8] was “inactive” each time.

Turning to `O=C(CCCCCCC(=O)Nc1ccccc1)NO`, in [1], the activation was 17.7% and 26.7%. The Potency result in assay [2], in assay [3], in assay [4], in assay [6] and in [8] was “inactive” throughout. In addition, the Potency in assay [5] is 22400 nM (active); in [10], 1860 nM (active); in [11] it was 742 nM (active).

Regarding `N[C@@H](CCNCc1ccc(Cl)cc1)C(=O)N1CCCCC1`, the activation in assay [1] is 1.91%. For the same compound, the Potency entry in assay [2], in [16], in assay [5], in assay [6], in assay [7] and in assay [8] was “inactive” each time.

Take `CC(C)C[C@H](NC(=O)[C@@H](NC(=O)c1cccc(-c2ccccc2)n1)[C@@H](C)O)B(O)O`: the Potency is 385 nM (active) and 16.9 µM (active) in [1]; 10000 nM (active) in assay [5]; 72.3 nM (active) in [9]; 40.7 nM (active) in assay [10]; 64.5 nM (active) in assay [12]; 72.3 nM (active) in [13]. Also, the Potency is 81.1 nM (active) in assay [14] and 91 nM (active) in [15]. Moreover, the Potency result in assay [2], in [16], in [4], in [6], in assay [7] and in assay [8] was “inactive” throughout.

As to `COCCN(C(=O)c1cc(OC)c(OC)c(OC)c1)c1nc(-c2ccccc2)cs1`, the activation in assay [1] was 19.1%. Further, the Potency result in [2], in assay [16], in [4], in assay [6] and in assay [8] was “inactive” in each case.

Regarding `CCCN(CCN1CCN(c2ccccc2OC)CC1)C1CCc2ncsc2C1` (stereo not given), in [1], the activation was -3.57%. Moreover, the Potency result in assay [2], in assay [16], in assay [4], in assay [6] and in assay [8] was “inactive” throughout.

With `CN(C)c1ccc2c(c1)OC(N)=C(C#N)C2c1cccc(C(F)(F)F)c1` (stereo not given), in [1], the Potency is 953 nM (active). The Potency entry in assay [2], in assay [16] and in [8] was “inactive” each time.

For the compound `O=C(CN1C2=NCCN2c2ccccc21)c1ccc(-c2ccccc2)cc1`, the activation in [1] was 7.16%. Besides, the Potency in assay [2] is 3570 nM (active); in [16] it was 3570 nM (active); in assay [4] it was 31600 nM (active). Also, the Potency result in assay [5], in assay [6] and in [7] was “inactive” throughout.

As to `COc1ccc(NC(=O)c2ccc(-c3ccc(C(N)=O)cc3C)cc2)cc1N1CCN(C)CC1`, in assay [1], the activation was 1.43%. For the same compound, the Potency result in [2], in assay [3], in assay [4], in assay [5], in assay [7] and in [8] was “inactive” each time.

For `COc1ccc(-c2cc3onc(-c4ccncc4)c3c(=O)n2C)cc1`, the activation in [1] is -6.68%. For the same compound, the Potency result in assay [2], in assay [16], in [7] and in assay [8] was “inactive” in each case.

`COc1cc(Nc2ncc(F)c(Nc3ccc4c(n3)NC(=O)C(C)(C)O4)n2)cc(OC)c1OC`: in assay [1], the activation was 7.29%. For the same compound, the Potency result in [2], in assay [16] and in assay [3] was “inactive” throughout. The Potency was 9340 nM (active) in assay [10]; 148 nM (active) in assay [11]; 1180 nM (active) in [12]; 1480 nM (active) in [13]; 5900 nM (active) in assay [14]; 7420 nM (active) in assay [15].

As for `C[C@@H]1CN(Cc2ncccn2)C[C@H]1c1nc2c(cnn2C2CCOCC2)c(=O)[nH]1`, in assay [1], the activation is 0.955%. Moreover, the Potency entry in assay [2], in assay [16], in assay [4], in assay [5], in [6] and in [7] was “inactive” in each case.

With `CCC(C)C(N)C1=NC(C(=O)N[C@@H](CC(C)C)C(=O)N[C@H](CCC(=O)O)C(=O)N[C@H](C(=O)N[C@H]2CCCCNC(=O)[C@H](CC(N)=O)NC(=O)[C@@H](CC(=O)O)NC(=O)[C@H](Cc3cnc[nH]3)NC(=O)[C@@H](Cc3ccccc3)NC(=O)[C@H]([C@@H](C)CC)NC(=O)[C@@H](CCCN)NC2=O)[C@@H](C)CC)CS1` (stereo not given in full) (X1-L[dE]IK[dOrn]I[dF]H[dD]N; lactam 4-C), the activation in assay [1] was -3.34% and -0.955%. The Potency in assay [2] was 12700 nM (active); in assay [6], 11300 nM (active); in assay [8], 4000 nM (active). Besides, the Potency result in assay [3], in assay [4], in assay [5], in assay [7], in assay [10] and in assay [11] was “inactive” in each case. Moreover, the Potency entry in assay [12], in assay [13], in assay [14] and in assay [15] was “inactive” each time. In addition, the viability in assay [9] was 117%.
